# Source: PubChem BioAssay (Tox21)
# Where “and” joins values, the source holds several entries; their conditions need not be identical. Identical values can stand only once. Inconclusive results are not listed. A call without a number means that no potency is given here. Where a structure was tested more than once in an assay, its records may differ in their call. Calls of active or inactive are those of the source. Unless noted, the call rests on the fitted dose curve; in most records, active means well fitted curve in the direction sought with a large enough effect in the repeat runs; inconclusive means weak or mixed curves; inactive means no such curve, though single readings can be large; an effect the other way counts as inactive or inconclusive.
# What was measured:
# [1] = qHTS assay for identifying genotoxic compounds that show differential cytotoxicity against isogenic chicken DT40 cell lines with known DNA damage response pathways - wild type cell line (AID 743012); further: nearly all actives have a fitted effect of over 60% in size; further: potency means the concentration at half of the fitted maximal effect
# In short: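 Wild type DT40, 300 cells/well, ~0.5 h settle at 37 C/5% CO2; compounds in DMSO added by pintool; 40 h at 37 C/5% CO2; CellTiter-Glo, 30 min RT; luminescence.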
# [2] = qHTS assay for identifying genotoxic compounds that show differential cytotoxicity against isogenic chicken DT40 cell lines with known DNA damage response pathways - Rev3 mutant cell line (AID 743014); further: nearly all actives have a fitted effect of over 55% in size; further: potency means the concentration at half of the fitted maximal effect
# [3] = qHTS assay for identifying genotoxic compounds that show differential cytotoxicity against isogenic chicken DT40 cell lines with known DNA damage response pathways - Rad54/Ku70 mutant cell line (AID 743015); further: nearly all actives have a fitted effect of over 60% in size; further: potency means the concentration at half of the fitted maximal effect
# [4] = qHTS assay to identify small molecule antagonists of the androgen receptor (AR) signaling pathway - cell viability counter screen (AID 743033; further: nearly all actives have a fitted effect of over 45% in size; further: potency means the concentration at half of the fitted maximal effect)
# [5] = qHTS assay to identify small molecule antagonists of the androgen receptor (AR) signaling pathway using the MDA cell line - cell viability counter screen (AID 743041; further: nearly all actives have a fitted effect of over 45% in size; further: potency means the concentration at half of the fitted maximal effect)
# In short: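 MDA-kb2 AR-luc cells (MMTV-luciferase, AR/GR responsive) treated with compounds plus R1881 agonist for 16 h at 37C. CellTiter-Fluor added at 15.5 h; fluorescence read after 30 min in the same wells.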
# [6] = qHTS assay to identify small molecule antagonists of the glucocorticoid receptor (GR) signaling pathway - cell viability counter screen (AID 720693); further: nearly all actives have a fitted effect of over 55% in size
# [7] = target: Androgen receptor (Homo sapiens) (UniProt P10275); test: qHTS assay to identify small molecule antagonists of the androgen receptor (AR) signaling pathway (AID 743035; active means well fitted inhibition curve with a large enough effect in the signal ratio in the repeat runs, not every such curve was filed as active; the % refers to the signal ratio)
# Androgen receptor (Homo sapiens), sequence (P10275 whole entry, looked up): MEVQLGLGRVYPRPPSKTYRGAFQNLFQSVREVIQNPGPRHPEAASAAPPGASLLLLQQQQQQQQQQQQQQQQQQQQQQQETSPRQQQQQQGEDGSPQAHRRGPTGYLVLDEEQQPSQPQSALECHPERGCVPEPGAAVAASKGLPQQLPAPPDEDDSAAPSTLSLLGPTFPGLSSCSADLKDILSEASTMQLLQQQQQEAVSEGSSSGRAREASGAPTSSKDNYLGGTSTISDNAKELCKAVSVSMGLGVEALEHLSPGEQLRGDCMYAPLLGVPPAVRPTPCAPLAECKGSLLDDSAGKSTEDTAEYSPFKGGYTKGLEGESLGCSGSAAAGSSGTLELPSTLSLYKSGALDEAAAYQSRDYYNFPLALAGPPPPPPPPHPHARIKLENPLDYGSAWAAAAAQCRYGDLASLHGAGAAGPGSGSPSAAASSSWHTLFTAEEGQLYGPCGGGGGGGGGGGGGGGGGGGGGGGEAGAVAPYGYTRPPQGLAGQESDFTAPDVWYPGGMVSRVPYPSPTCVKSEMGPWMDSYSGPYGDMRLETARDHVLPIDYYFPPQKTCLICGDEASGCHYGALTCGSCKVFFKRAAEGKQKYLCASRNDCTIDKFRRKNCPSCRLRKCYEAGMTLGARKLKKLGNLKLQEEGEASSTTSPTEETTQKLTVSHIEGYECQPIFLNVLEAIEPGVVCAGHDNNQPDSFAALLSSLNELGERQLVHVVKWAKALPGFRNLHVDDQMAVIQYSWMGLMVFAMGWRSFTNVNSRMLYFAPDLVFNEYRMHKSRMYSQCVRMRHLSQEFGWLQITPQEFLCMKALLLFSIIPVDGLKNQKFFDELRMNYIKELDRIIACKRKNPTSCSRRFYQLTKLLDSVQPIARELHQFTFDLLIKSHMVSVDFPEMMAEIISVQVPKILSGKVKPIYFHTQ
# In short: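 Fluorescence from a beta-lactamase FRET substrate (LiveBLAzer B/G, 2 h, room temperature) measured inhibition of R1881-stimulated signaling in GeneBLAzer AR-UAS-bla HEK293 cells exposed to compound for 16 h at 37C.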
# [8] = target: Androgen receptor (Homo sapiens) (UniProt P10275); test: qHTS assay to identify small molecule agonists of the androgen receptor (AR) signaling pathway (AID 743036; active means well fitted activation curve with a large enough effect in the signal ratio in the repeat runs, with a control signal flat, not every such curve was filed as active; the % refers to the signal ratio)
# In short: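 Beta-lactamase under UAS control, stably integrated in HEK293 GripTite cells, reports receptor activation. After 16 h compound treatment, cells received FRET substrate for 2 h at room temperature before fluorescence reading.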
# [9] = target: Androgen receptor (Homo sapiens) (UniProt P10275); test: qHTS assay to identify small molecule agonists of the androgen receptor (AR) signaling pathway using the MDA cell line (AID 743040; further: nearly all actives have a fitted effect of over 20% in size)
# In short: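 MDA-kb2 breast carcinoma cells carrying MMTV-luciferase (responsive to AR and GR), plated 5 h then treated 16 h with compounds at 37C, 0% CO2. Read-out was ONE-Glo luminescence after 30 min at room temperature.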
# [10] = target: Androgen receptor (Homo sapiens) (UniProt P10275); test: qHTS assay to identify small molecule antagonists of the androgen receptor (AR) signaling pathway using the MDA cell line (AID 743042; further: nearly all actives have a fitted effect of over 55% in size; further: potency means the concentration at half of the fitted maximal effect)
# In short: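 MDA-kb2 breast carcinoma cells carrying MMTV-luciferase (AR/GR responsive) were co-treated with compounds and the agonist R1881 for 16 h at 37C. Inhibition read as ONE-Glo luminescence; CellTiter-Fluor fluorescence measured in parallel for cytotoxicity.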
SMILES,Potency [1],Potency [2],Potency [3],Potency [4],Potency [5],Potency [6],outcome [7],outcome [8],outcome [9],Potency [10]
CC(Cl)(Cl)C(=O)O,inactive,inactive,inactive,inactive,inactive,–,–,–,–,–
O=c1[nH]c(=O)n(Cl)c(=O)n1Cl,inactive,inactive,inactive,inactive,inactive,inactive,–,–,–,–
Cc1cc(Cl)ccc1OCC(=O)O,inactive,inactive,inactive,inactive,inactive,inactive,inactive,inactive,inactive,inactive
O=P1(N(CCCl)CCCl)NCCCO1 (configuration not stated),inactive,inactive,inactive,inactive,inactive,inactive,–,–,–,–
CCCC[n+]1ccccc1C,inactive,inactive,inactive,inactive,inactive,inactive,–,–,–,–
O=[N+]([O-])O,inactive and 42.1 µM (active),inactive and 9.43 µM (active),inactive and 29.8 µM (active),inactive,inactive,inactive,–,–,–,–
CCCCCCCCCCCCCC[P+](CCCCCC)(CCCCCC)CCCCCC,13.7 µM (active) and 6.91 µM (active),7.73 µM (active) and 6.16 µM (active) and inactive,6.14 µM (active) and 6.16 µM (active) and inactive,982 nM (active) and 3.92 µM (active) and 346 nM (active),–,–,–,–,–,–
CN(C)[C@@H]1C(=O)C(C(N)=O)=C(O)[C@@]2(O)C(=O)C3=C(O)c4c(O)cccc4[C@@](C)(O)[C@H]3[C@H](O)[C@@H]12,inactive and 68 µM (active) and 43.3 µM (active),inactive and 43.3 µM (active),inactive and 48.6 µM (active),inactive,inactive,–,–,–,–,–
O=C(O)C(Cl)Cl,inactive,inactive,inactive,inactive,inactive,inactive,–,–,–,–
C[N+](C)(C)Cc1ccccc1,inactive,inactive,inactive,inactive,inactive,inactive,–,–,–,–
Nc1ccccc1,inactive,inactive,inactive,inactive,inactive,inactive,–,–,–,–
Nc1ccc(Cl)cc1,inactive,inactive,inactive,inactive,inactive,inactive,–,–,–,–
CC[N+](CC)(CC)CC,inactive,inactive,inactive,inactive,inactive,inactive,–,–,–,–
CCCCn1cc[n+](C)c1,inactive,inactive,inactive,inactive,inactive,inactive,–,–,–,–
O=C(O)c1nc(Cl)ccc1Cl,inactive,inactive,inactive,inactive,inactive,inactive,–,–,–,–
O=C(O)C(Cl)(Cl)Cl,inactive,inactive,inactive,inactive,inactive,inactive,–,–,–,–
O=c1nc(O)n(Cl)c(=O)n1Cl,inactive,inactive,inactive,inactive,inactive,inactive,–,–,–,–
COCC(=O)N(c1c(C)cccc1C)C(C)C(=O)OC (configuration not stated),inactive and 61 µM (active),inactive and 61 µM (active),inactive,inactive,inactive,inactive,–,–,–,–
CC[n+]1ccccc1,inactive and 241 nM (active),inactive and 171 nM (active),inactive and 136 nM (active),inactive and 21.7 µM (active),–,–,–,–,–,–
CCC(=O)C(CC(C)N(C)C)(c1ccccc1)c1ccccc1 (configuration not stated),24.4 µM (active) and 41.5 µM (active),48.8 µM (active) and 60.7 µM (active) and 46.6 µM (active),43.5 µM (active) and 41.5 µM (active),inactive,inactive,–,inactive,inactive,inactive,inactive
CCCCn1cc[n+](C)c1C,inactive,inactive,inactive,inactive,inactive,–,–,–,–,–
Cc1cc(Cl)ccc1N,inactive,inactive,inactive,inactive,inactive,inactive,–,–,–,–
CCCCCC[n+]1ccccc1,–,–,–,55.5 µM (active) and 55.3 µM (active) and inactive,–,inactive,–,–,–,–
CCCC[n+]1ccc(C)cc1,inactive and 54.2 µM (active),inactive and 60.8 µM (active),inactive and 48.3 µM (active) and 60.8 µM (active),inactive,inactive,inactive,–,–,–,–
OCCOc1ccccc1,inactive,inactive,inactive,inactive,inactive,inactive,–,–,–,–
CC(=O)[O][Hg][c]1ccccc1,211 nM (active) and 271 nM (active) and 109 nM (active),376 nM (active) and 152 nM (active) and 122 nM (active),237 nM (active) and 152 nM (active) and 86.3 nM (active),5.35 µM (active) and 1.37 µM (active) and 1.95 µM (active),5.31 µM (active) and 3.82 µM (active) and 3.06 µM (active),–,–,–,inactive,2.98 µM (active) and 1.92 µM (active) and 2.17 µM (active)

SMILES,Potency [1],Potency [2],Potency [3],Potency [4],Potency [5],Potency [6],outcome [7],outcome [8],outcome [9],Potency [10]
CCCCCCCCCCCC(=O)O,inactive,inactive,27.4 µM (active),inactive,inactive,–,–,–,–,–
O=[N+]([O-])c1ccccc1O,inactive,inactive,inactive,inactive,inactive,inactive,–,–,–,–
CCC[N+]1(C)CCCCC1,inactive,inactive,inactive,inactive,inactive,inactive,–,–,–,–
CCOP(=S)(OCC)Oc1ccc2c(C)c(Cl)c(=O)oc2c1,inactive and 17.2 µM (active),inactive and 19.3 µM (active),inactive and 17.2 µM (active),inactive,inactive,inactive,–,–,–,–
O=C(O)CCl,inactive,inactive,inactive,inactive,inactive,inactive,–,–,–,–
Nc1ccc(-c2ccc(N)cc2)cc1,–,61.1 µM (active),–,inactive,inactive,–,–,–,–,–
COP(=O)(OC)OC=C(Cl)Cl,9.44 µM (active) and inactive,11.9 µM (active) and inactive,13.3 µM (active) and inactive,inactive,inactive,–,–,–,–,–
O=C(O)c1ccccc1O,inactive,inactive,inactive,inactive,inactive,–,–,–,–,–
CCNc1nc(Cl)nc(NCC)n1,inactive,inactive,inactive,inactive,inactive,–,–,–,–,–
CCCCCCCCn1cc[n+](C)c1,–,–,607 nM (active) [middle of 4 runs],15.4 µM (active) and 11.1 µM (active),2.71 µM (active) and 1.53 µM (active) and 1.55 µM (active),–,–,–,–,–
COc1ccc(N)cc1,inactive,60.6 µM (active) and 45.4 µM (active),53.5 µM (active) and 60.6 µM (active) and inactive,inactive,inactive,–,–,–,–,–
COP(=O)(OC)C(O)C(Cl)(Cl)Cl (configuration not stated),inactive,inactive,inactive,inactive,inactive,–,–,–,–,–
CCCCCCCCCCCCOS(=O)(=O)O,inactive,inactive,inactive,inactive,inactive,–,–,–,–,–
CC(=O)O,inactive,inactive,inactive,inactive,inactive,–,–,–,–,–
CCCn1cc[n+](C)c1,inactive,inactive,inactive,inactive,inactive,–,–,–,–,–
Oc1ccccc1-c1ccccc1,inactive,inactive,inactive,inactive,inactive,–,–,–,–,–
CCCC[n+]1cccc(C)c1,inactive,inactive,inactive,inactive,inactive,–,–,–,–,–
CNC,–,–,–,inactive,inactive,–,–,–,–,–
O=C(O)COc1ccc(Cl)cc1Cl,inactive,inactive,inactive,inactive,inactive,–,–,–,–,–
C1CCC(NC2CCCCC2)CC1,inactive,inactive,inactive,inactive,inactive,–,–,–,–,–
CCn1cc[n+](C)c1C,inactive,inactive,inactive,inactive,inactive,–,–,–,–,–
CCCCCCCCCCn1cc[n+](C)c1,–,–,–,2.48 µM (active),872 nM (active) and 559 nM (active) and 193 nM (active),–,–,–,–,–
CCC[N+]1(C)CCCC1,inactive,inactive,inactive,inactive,inactive,–,–,–,–,–
O=C(O)CC(O)(CC(=O)O)C(=O)O,inactive,inactive,inactive,inactive,inactive,–,–,–,–,–
CC[N+]1(C)CCCC1,inactive and 971 nM (active),inactive and 612 nM (active),inactive and 771 nM (active),inactive,inactive,–,–,–,–,–
C=CCOC(Cn1ccnc1)c1ccc(Cl)cc1Cl (configuration not stated),11.9 µM (active) and 48.7 µM (active) and 13.7 µM (active),21.1 µM (active) and 27.4 µM (active) and 12.2 µM (active),21.1 µM (active) and 43.4 µM (active) and 13.7 µM (active),inactive and 49.1 µM (active),inactive,–,–,–,–,–
